Assays:
Settings in all cases: Compound Concentration (nM):1000
MAP4K2 = tested on: MAP4K2
MAP4K3 = tested on: MAP4K3
MAP4K4 = tested on: MAP4K4
MAP4K5 = tested on: MAP4K5
MAPKAPK2 = tested on: MAPKAPK2
MAPKAPK5 = tested on: MAPKAPK5
MARK1 = tested on: MARK1
MARK2 = tested on: MARK2
MARK3 = tested on: MARK3
MARK4 = tested on: MARK4
MAST1 = tested on: MAST1
MEK1 = tested on: T1, MEK1
T1 construct: gene MAP2K1

MEK2 = tested on: T2, MEK2
T2 construct: gene MAP2K2

MEK3 = tested on: T3, MEK3
T3 construct: gene MAP2K3

MEK4 = tested on: T4, MEK4
T4 construct: gene MAP2K4

MEK5 = tested on: T5, MEK5
T5 construct: gene MAP2K5

MEK6 = tested on: T6, MEK6
T6 construct: gene MAP2K6

MELK = tested on: MELK
MERTK = tested on: MERTK
MET(M1250T) = tested on: MET(M1250T)
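Further: KINOMEscan scanMAX binding as percent activity remaining versus control; lower means stronger binding.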

Compound | Percent Control (MAP4K2) [%] | Percent Control (MAP4K3) [%] | Percent Control (MAP4K4) [%] | Percent Control (MAP4K5) [%] | Percent Control (MAPKAPK2) [%] | Percent Control (MAPKAPK5) [%] | Percent Control (MARK1) [%] | Percent Control (MARK2) [%] | Percent Control (MARK3) [%] | Percent Control (MARK4) [%] | Percent Control (MAST1) [%] | Percent Control (MEK1) [%] | Percent Control (MEK2) [%] | Percent Control (MEK3) [%] | Percent Control (MEK4) [%] | Percent Control (MEK5) [%] | Percent Control (MEK6) [%] | Percent Control (MELK) [%] | Percent Control (MERTK) [%] | Percent Control (MET(M1250T)) [%]
CN(C)CCNC(=O)Nc1ccc(N(C)c2ccnc(Nc3ccc(CS(C)(=O)=O)cc3)n2)cc1.Cl [GW830900A] | 80 | 69 | 66 | 77 | 100 | 93 | 84 | 67 | 55 | 100 | 57 | 86 | 77 | 58 | 75 | 1.9 | 100 | 56 | 91 | 22
CCn1c(-c2nonc2N)nc2c(C#CC(C)(C)O)nc(OCCNC)cc21.Cl [GSK949675] | 84 | 100 | 95 | 57 | 100 | 100 | 100 | 90 | 100 | 100 | 51 | 100 | 100 | 40 | 100 | 100 | 80 | 45 | 80 | 100
Nc1ncnc2occ(-c3ccc(NC(=O)Nc4cc(C(F)(F)F)ccc4F)cc3)c12 [GW770249X] | 27 | 29 | 56 | 11 | 100 | 100 | 83 | 94 | 71 | 94 | 100 | 98 | 100 | 100 | 100 | 21 | 100 | 53 | 1.4 | 49
CN1CCN(C(=O)c2ccc(NC(=O)Nc3ccc(N(C)c4ccnc(Nc5ccc(CS(C)(=O)=O)cc5)n4)cc3)cc2)CC1.Cl [GW830263A] | 43 | 25 | 33 | 32 | 100 | 84 | 44 | 84 | 43 | 92 | 61 | 33 | 40 | 14 | 6 | 0.1 | 82 | 81 | 56 | 2.2
Cl.O=S1CCN(Cc2ccc(-c3ccc4ncnc(Nc5ccc(OCc6ccccc6)c(F)c5)c4c3)o2)CC1 [GW576924A] | 100 | 100 | 91 | 100 | 80 | 98 | 91 | 100 | 100 | 89 | 65 | 83 | 93 | 100 | 98 | 12 | 91 | 95 | 60 | 100
CN(C)c1cc2c(Nc3ccc4c(cnn4Cc4ccccc4)c3)ncnc2cn1 [GW282974X] | 92 | 100 | 76 | 98 | 69 | 90 | 100 | 97 | 100 | 90 | 77 | 48 | 50 | 83 | 89 | 0 | 84 | 90 | 96 | 75
COc1cccc(-c2c[nH]c3c(N/N=C/c4ccncc4)ncnc23)c1 [GW814408X] | 78 | 93 | 65 | 68 | 100 | 100 | 89 | 100 | 100 | 99 | 100 | 95 | 80 | 77 | 100 | 0.1 | 100 | 79 | 94 | 54
COc1cc(N2CCN(C(C)C)CC2)ccc1Nc1nc(Nc2ccc(F)cc2C(=O)NC[C@@H](O)CO)c2cc[nH]c2n1 [GSK1392956A] | 91 | 100 | 94 | 96 | 85 | 94 | 90 | 59 | 86 | 100 | 43 | 100 | 100 | 23 | 77 | 96 | 67 | 57 | 77 | 78
CCc1ccc(Oc2nccc(-c3c(-c4ccc(F)cc4)ncn3C3CCNCC3)n2)cc1 [SB-242719] | 40 | 87 | 69 | 53 | 91 | 96 | 69 | 77 | 61 | 100 | 81 | 93 | 91 | 78 | 100 | 100 | 100 | 88 | 100 | 100
NS(=O)(=O)c1ccc(N/N=C2\C(=O)Nc3ccc(C(=O)NCc4ccncc4)cc32)cc1 [GW300657X] | 84 | 99 | 88 | 96 | 100 | 89 | 100 | 91 | 63 | 91 | 33 | 100 | 100 | 41 | 87 | 48 | 79 | 35 | 69 | 82
COc1ccc2[nH]c3c4[nH]c5ccc(OC)cc5c4c4c(c3c2c1)C(=O)NC4=O [GW296115X] | 75 | 73 | 2.7 | 51 | 100 | 90 | 100 | 71 | 83 | 100 | 45 | 70 | 59 | 46 | 91 | 0.7 | 97 | 43 | 19 | 88
COc1cc(C)c(N(C)C(=O)CN(C)C)cc1Nc1nc(Nc2cccc(F)c2C(N)=O)c2cc[nH]c2n1 [GSK2219385] | 100 | 100 | 100 | 100 | 83 | 92 | 100 | 95 | 89 | 89 | 44 | 100 | 100 | 91 | 94 | 85 | 100 | 100 | 87 | 100
O=C1Nc2ccc(C(=O)c3ccco3)cc2C1=Cc1cc(Cl)c(O)c(Cl)c1 [GW406108X] | 90 | 100 | 50 | 99 | 100 | 100 | 63 | 75 | 100 | 100 | 64 | 76 | 91 | 16 | 32 | 72 | 72 | 78 | 100 | 59
CCS(=O)(=O)c1ccc(OC)c(Nc2ncc(-c3cccc(F)c3)o2)c1 [GW621970X] | 91 | 100 | 100 | 100 | 92 | 94 | 96 | 100 | 100 | 92 | 93 | 93 | 92 | 76 | 100 | 4.1 | 82 | 86 | 67 | 100
COc1cc(C=NNc2ncnc3c2cnn3-c2ccccc2)ccc1O [GW513184X] | 89 | 100 | 66 | 94 | 100 | 97 | 97 | 90 | 100 | 93 | 83 | 76 | 82 | 100 | 100 | 4.6 | 100 | 93 | 93 | 21
COc1cc2ncnc(Nc3ccc4c(cnn4Cc4ccccc4)c3)c2cc1OC.Cl [GW282449A] | 93 | 95 | 100 | 88 | 72 | 88 | 100 | 100 | 100 | 100 | 100 | 37 | 50 | 100 | 100 | 0 | 97 | 100 | 83 | 100
COc1cccc(-n2ncc3c(N/N=C/c4ccncc4)ncnc32)c1 [GW784752X] | 95 | 100 | 96 | 100 | 88 | 89 | 100 | 100 | 100 | 84 | 76 | 98 | 96 | 79 | 97 | 2.3 | 87 | 100 | 86 | 46
Cl.O=C(Nc1ccc(Oc2ccc3[nH]c(NC(=O)c4ccco4)nc3c2)cc1)Nc1cc(C(F)(F)F)ccc1F [GW683134A] | 85 | 83 | 95 | 84 | 94 | 100 | 100 | 100 | 82 | 100 | 98 | 96 | 99 | 83 | 100 | 19 | 73 | 82 | 0.2 | 27
CC1=C(C(=O)Nc2ccc3[nH]ncc3c2)C(c2ccc3ccccc3c2)CC(=O)N1 (stereo not shown) [GSK270822A] | 100 | 90 | 79 | 93 | 97 | 96 | 91 | 95 | 100 | 76 | 87 | 79 | 74 | 69 | 82 | 70 | 92 | 100 | 100 | 32
NS(=O)(=O)c1ccc(Nc2ncc(-c3ccccc3)o2)cc1 [GW572399X] | 82 | 100 | 100 | 100 | 100 | 100 | 100 | 100 | 94 | 100 | 100 | 100 | 100 | 30 | 86 | 59 | 65 | 100 | 100 | 100

Source: article PMC7826789 (International Journal of Molecular Sciences, 2021)
